Reference: PubChem BioAssay AID2451 (National Center for Advancing Translational Sciences (NCATS), 2010)
The whole screen tested about 290,000 compounds, of which about 2,100 (0.72%) were called active. Entries that show only a call come without a potency. Roughly 4% stayed inconclusive and do not appear here. Calls follow the shape of the dose curve; as a rule, active = well fitted inhibition curve with a large enough effect; inconclusive = small, poorly fitted or top-dose-only effect, or effect the other way; inactive = flat fitted curve, though single readings scatter. Only a selection was taken, and actives are over-represented in it overall.

What follows are compounds tested against Fructose-bisphosphate aldolase (Giardia intestinalis (strain ATCC 50803 / WB clone C6)) (UniProt A8B2U2) (assay: qHTS Assay for Inhibitors of Fructose-1,6-bisphosphate Aldolase from Giardia Lamblia). Conditions: purified Giardia FBPA; series mostly up to 59.6 µM.
Source text: Assay Provider: Osnat Herzberg, University of Maryland
The objective of this project is to obtain compounds that inhibit Giardia lamblia growth. G. lamblia is a human pathogen which afflicts impoverished nations; it is the most common cause of outbreaks of diarrhea in the United States. During the course of our study of potential drug targets in Giardia, we have identified the Class II (Zn2+ functions in electrophilic catalysis) fructose-1,6-bisphosphate aldolase (FBPA) as an excellent candidate for drug targeting. FBPA is a key glycolytic pathway enzyme, essential for G. lamblia survival. The human FBPA belongs to the Class I aldolases, which have a different substrate binding site structure and a radically different catalytic mechanism (employing a lysine-Schiff base intermediate). Therefore, affinity-based or mechanism-based inhibitors of the Giardia FBPA are expected not to interfere with the catalytic function of the human FBPA.
A glyceraldehyde-3-phosphate dehydrogenase/triose phosphate isomerase/NAD/arsenate coupled assay was adapted to the 1536-well HTP format for use in the primary screen. This was done by coupling it to a diaphorase/resazurin/resorufin reaction that can be monitored by fluorescence (excitation, 544 nm; emission, 590 nm). Compounds identified in this screen will be further evaluated by coupling the glycerol-3-phosphate/triose phosphate isomerase/NADH assay to a phenazine methosulfate/tetranitroblue tetrazolium color reaction. False positives due to the dehydrogenases and diaphorase inhibition will be eliminated, and selectivity assay will triage inhibitors of mammalian triose phosphate isomerase and the Class I FBPA. G. lamblia FBPA inhibitors identified by the in vitro analyses will be examined for growth inhibition of Giardia trophozoites, and for cytotoxicity in human cells.
Step,Parameter,Value,Description
1,Enzyme reagent,2 uL,40 nM FBPA
2,Compound,23 nL,3.68 nM-57.5 uM final concentration
3,Time,10 min,RT Incubation
4,Substrate/detection Reagent,2 uL,Substrate + enzyme coupling system + AmpLite Red kit
5,Time,20 min,RT Incubation
6,Detector,525 nm/598 nm (Fluorescence),ViewLux Fluorescence Read (Read 1)
1,Medium-binding black solid-bottom Kalypsys plates. FRD or Kalypsys dispenser, 2 uL of FBPA enzyme. Bottle kept at 4C.
2,Compound Library (10 mM ,1:5 dilution). Pin-transferred for a [final] range of 3.68 nM-57.5 uM.
4,FRD or Kalypsys dispenser, 2 uL of reaction mixture. Bottle kept at 4C and covered in foil to protect from light.
6,ViewLux Protocol 1194; Excitation filter wheel A (525/20 Pol; BODIPY TMR FP), Emission filter wheel B (598/25 S; BODIPY TMR FP S).
Keywords: Fructose-bisphosphate aldolase, FBPA , Giardia lamblia , Giardia, HTS, Inhibitors
Also: nearly all actives have a fitted effect of over 55% in size.
Potency is read from the fitted curve at half-maximal effect.

Fructose-bisphosphate aldolase (Giardia intestinalis (strain ATCC 50803 / WB clone C6)), sequence (A8B2U2 whole entry, looked up): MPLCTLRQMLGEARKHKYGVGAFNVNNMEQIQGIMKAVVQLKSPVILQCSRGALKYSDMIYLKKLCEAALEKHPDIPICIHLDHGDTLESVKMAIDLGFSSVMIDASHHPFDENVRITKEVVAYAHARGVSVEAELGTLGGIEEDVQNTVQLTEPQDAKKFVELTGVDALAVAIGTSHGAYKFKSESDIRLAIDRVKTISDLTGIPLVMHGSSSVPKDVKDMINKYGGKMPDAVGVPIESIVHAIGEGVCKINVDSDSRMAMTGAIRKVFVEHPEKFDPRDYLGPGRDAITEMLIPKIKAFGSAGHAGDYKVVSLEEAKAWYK

Row | Compound | Potency
1 | CC(=O)N1CCC(C(=O)OCc2ccc(Cl)cc2)(c2ccccc2)CC1 | inactive
2 | COCCCNC(=S)N1CCN(c2nc(-c3cccc(OC)c3)cs2)CC1 | inactive
3 | O=CN1CCN(C(=O)c2ccc(Br)o2)CC1 | inactive
4 | Cc1cnc(NC(=O)c2ccc(Cl)nc2)s1 | inactive
5 | CCOc1cc(-c2cc(-c3ccc(NC(C)=O)cc3)nc(N)c2C#N)ccc1O | inactive
6 | COc1ccc(C2CC(c3ccc([N+](=O)[O-])cc3)=NN2C(C)=O)cc1 (stereo unspecified) | inactive
7 | Cc1nc2ccc(NC(=S)N3CCC(C)CC3)cc2nc1C | 15.8 µM (active)
8 | CCc1cccc(NC(=S)N(CCN(C)C)C2CCN(C(C)C)CC2)c1 | inactive
9 | C=CCNC(=S)NNC(=O)c1cc(Cl)ccc1OC | inactive
10 | Cc1cccc(NC(=S)N2CCC(c3nc4ccccc4s3)CC2)c1 | inactive
11 | COC(=O)[C@@H]1C[C@@]2(O)[C@H](O)[C@H](O)[C@H](O)C[C@H]2N1CC1CCCCC1 | inactive
12 | CCN(CC)c1ccc(/C=N/Nc2nc(C)cc(C)n2)c(O)c1 | inactive
13 | COc1ccccc1C(C)NC(=O)Cc1ccsc1 (stereo unspecified) | inactive
14 | O=[N+]([O-])c1ccc2c(c1)Nc1nc3ccccc3nc1N2 | inactive
15 | O=C(Nc1cccnc1Cl)c1cc(-c2ccccc2O)on1 | inactive
16 | O=C(Nc1ccccc1Cl)O/N=C(/c1ccccc1)c1ccccn1 | 15.8 µM (active)
17 | CCOCCOC(=O)C(C)Oc1ccc(Oc2ncc(C(F)(F)F)cc2Cl)cc1 (stereo unspecified) | inactive
18 | CC(C)Nc1ccc(-n2nc3ccccc3[n+]2[O-])cc1 | inactive
19 | CSc1ccccc1NC(=O)c1cc(Cl)sc1Cl | inactive

Row | Compound | Potency
20 | Cc1nn(-c2ccccc2)c(Cl)c1/C=C/C(=O)c1ccc(O)cc1 | inactive
21 | CCN1CCc2c(C#N)c(NCc3ccccc3)nc(NCCO)c2C1 | 5.61 µM (active)
22 | Cc1cccc(C)c1OCCN1CCOCC1 | 15.8 µM (active)
23 | O=C(CSc1nc2ccc([N+](=O)[O-])cc2[nH]1)c1ccc(Cl)cc1 | inactive
24 | COc1ccc(C(=O)Nc2ccc(C3(C#N)CCCC3)cc2)cc1OC | inactive
25 | C#CCN1C(=O)C(O)(CC(=O)c2cc(OC)ccc2OC)c2ccccc21 (stereo unspecified) | inactive
26 | C=CCn1c(SCc2ccccc2)nc2c1c(=O)[nH]c(=O)n2C | inactive
27 | O=c1nc(N/N=C/c2ccco2)cn[nH]1 | 17.7 µM (active)
28 | O=S(=O)(Nc1ccccc1Cl)c1cccc2nsnc12 | inactive
29 | NS(=O)(=O)c1ccccc1NC(=O)c1c(O)c2ccccc2[nH]c1=O | inactive
30 | Cc1cnc(NC(=O)CSc2c(Cl)cccc2Cl)s1 | inactive
31 | O=C(O)Cn1c(Cc2ccccc2)nc2ccccc21 | 28.2 µM (active)
32 | C=C(Br)Cn1c(CCCC)nc2ccccc21 | inactive
33 | CN(Cc1ccccc1)C(=O)CSc1nc2ccccc2[nH]1 | inactive
34 | COc1cccc(C(=O)Nc2nnc(S(=O)(=O)N3CCCCC3)s2)c1 | 17.8 µM (active)
35 | COc1ccc(Nc2ncnc3ccc(Br)cc23)c(OC)c1 | inactive
36 | Cc1ccc(CC2CC(=O)N(c3cc(C)ccc3C)C2=O)cc1 (stereo unspecified) | inactive
37 | Cc1ccc(C(=O)N2CC(=O)Nc3ccc(F)cc3C2c2ccc(F)cc2)cc1 (stereo unspecified) | inactive
38 | Cc1ccccc1Nc1nnc(C)c(=O)[nH]1 | inactive

Row | Compound | Potency
39 | CCc1nc(NCCO)c(C#N)c2c1CCCC2 | inactive
40 | CN(C)C(=O)CSc1n[nH]c(-c2ccco2)n1 | 15.8 µM (active)
41 | Cc1ccccc1-n1nc(C)c2cc(C(=O)NC3CC3)sc21 | inactive
42 | O=[N+]([O-])c1cc([N+](=O)[O-])c2cccnc2c1O | 15.8 µM (active)
43 | Cc1cccc(C(=O)Nc2ccc(Oc3cnccn3)cc2)c1 | inactive
44 | CSCc1nnc(NC(=O)c2ccc(S(=O)(=O)N3CCCCC3C)cc2)o1 (stereo unspecified) | inactive
45 | Cc1cccc2c(CCN)c[nH]c12 | inactive
46 | O=[N+]([O-])c1ccc2nc(-c3ccccn3)[nH]c2c1 | 7.92 µM (active)
47 | CCCCc1nc(NCc2ccccc2)c(C#N)c2c1CCCC2 | inactive
48 | COc1cc2ccccc2cc1C(=O)Nc1nc(C)c(C(C)=O)s1 | inactive
49 | O=C1c2ccccc2C(=O)N1CCOc1ccc(F)cc1 | inactive
50 | COc1ccccc1N1CCN(Cc2ccc(OC)c3ccccc23)CC1 | inactive
51 | CCN(CC)c1ccc(/C=N/Nc2nc(C)cc(=O)[nH]2)cc1 | inactive
52 | Cc1ccc(Cl)c(OCC(=O)N2CCc3ccccc3C2)c1 | inactive
53 | COc1ccc(/C=C/C(=O)NC(=S)NN2CCCCC2c2cccnc2)cc1 (stereo unspecified) | inactive
54 | N#Cc1ccc(C2N=C(c3ccccc3)NO2)cc1 (stereo unspecified) | inactive
55 | Cc1nnc(N/N=C/c2cccs2)[nH]c1=O | inactive
56 | O=[N+]([O-])c1cccc2ncccc12 | inactive
